Among all 200,000 compounds or so, about 5,100 (2.5%) were called active. Shown is part of a subset that was picked to be rich in actives. Values without a mark were called inactive.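 Rule for the calls: active = activation above the screen-wide mean activation plus 3 SD (cut at about 130% in these data); inactive = the rest.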
Test: STAT1 signaling activators, primary screen, cell-based, HTS, luciferase reporter (AID 932);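 note: raw ratio to IFN-gamma control signal so 100% means no change and 0% no light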
Conditions: NIH 3T3 STAT1-luciferase reporter, IFN-gamma, luminescence; at 5.5 µM; hits give high values; 100% = IFN-gamma alone, no compound

Question: For CCCC(C)C(=O)NCc1ccncc1 (stereo not drawn), which activation (% of control) is on record?
Answer: 96.3%

Question: Which activation (% of control) does the source give for CNC(=O)NC(=O)CSc1nnc(-c2ccc(F)cc2)n1CC1CCCO1 (stereo not drawn) here?
Answer: 103%

Question: Which activation (% of control) does the source give for Cc1ccnc(NC(=O)c2ccc(Cl)c([N+](=O)[O-])c2)c1 here?
Answer: 95.8%

Question: Which activation (% of control) does the source give for CCc1ccc(NC(=O)CC2C(=O)NCCN2C(=S)Nc2ccccc2)cc1 (stereo not drawn) here?
Answer: 100%

Question: For CCOc1cc2[nH]c(=O)n(Cc3ccc(C(=O)NCCCN4CCCC4=O)cc3)c(=O)c2cc1OCC, which activation (% of control) is on record?
Answer: 92.1%

Question: Which activation (% of control) does the source give for CCOC(=O)C1=C(CC)OC(N)=C(C#N)C1c1ccc(F)cc1F (stereo not drawn) here?
Answer: 76.9%

Question: Which activation (% of control) does the source give for COc1ccc(-c2csc(NC(=O)COC(=O)Cc3ccc(Cl)cc3Cl)n2)cc1 here?
Answer: 112%

Question: With CCOc1ccc2cc(C#N)c(SCC(=O)OC)nc2c1 as the compound, how does the activation (% of control) read?
Answer: 150% (active)

Question: With CCN1CCC2(CC1)N=C(c1ccc(F)cc1)C(=S)N2C(=O)c1ccc(C)cc1 as the compound, how does the activation (% of control) read?
Answer: 111%

Question: For C/C(=N\Nc1ncc(Cl)cc1Cl)c1cccs1, which activation (% of control) is on record?
Answer: 143% (active)

Question: With Cc1nc(Cl)c2oc3ccccc3c2n1 as the compound, how does the activation (% of control) read?
Answer: 103%

Question: With Cc1ccc(-n2c(SCC(=O)N3c4ccccc4Sc4ccccc43)nnc2-c2ccncc2)cc1 as the compound, how does the activation (% of control) read?
Answer: 109%

Question: Which activation (% of control) does the source give for CC(=O)Nc1cccc(-c2cnc3ccccc3n2)c1 here?
Answer: 159% (active)

Question: For O=C(NCc1cn2ccsc2n1)Nc1ccc(Cl)cc1, which activation (% of control) is on record?
Answer: 102%

Question: With COC(=O)c1sccc1NC(=O)c1csc2c1CCCC2 as the compound, how does the activation (% of control) read?
Answer: 106%

Question: Which activation (% of control) does the source give for O=C(NC1CC1)c1ccc(-c2ccccc2)cc1 here?
Answer: 131% (active)

Question: With O=C(Nc1ccccc1Cl)c1ccc2nsnc2c1 as the compound, how does the activation (% of control) read?
Answer: 133% (active)

Question: For CC(=O)NCC(=O)N(Cc1ccco1)C1(C(=O)NC2CCCC2)CCCCC1, which activation (% of control) is on record?
Answer: 89.9%

Question: With O=C(CSc1nnc2ccccn12)c1ccccc1 as the compound, how does the activation (% of control) read?
Answer: 123%

Question: With CCn1c(C(C)C)n[nH]c1=S as the compound, how does the activation (% of control) read?
Answer: 103%

Question: For CC(C)C(O)C1CCN(Cc2nc(Cc3ccccc3Cl)no2)CC1 (stereo not drawn), which activation (% of control) is on record?
Answer: 105%

Question: With O=C(OCc1ccc(Br)cc1)c1cccc(-c2nnc(-c3ccccc3)o2)c1 as the compound, how does the activation (% of control) read?
Answer: 112%

Question: Which activation (% of control) does the source give for COc1ccc(/C=C2/SC(=O)N(CCCCCC(=O)Nc3ccccc3C(=O)O)C2=S)cc1 here?
Answer: 102%

Question: With Cc1ccc(NC(=O)OCc2cncs2)cc1 as the compound, how does the activation (% of control) read?
Answer: 118%

Question: With CCn1c(SCC(=O)N(C)C2CCS(=O)(=O)C2)nnc1-c1cccs1 (stereo not drawn) as the compound, how does the activation (% of control) read?
Answer: 97.1%

Question: For NC(=O)c1ccccc1N=Cc1ccc2ccccc2c1, which activation (% of control) is on record?
Answer: 124%

Question: Which activation (% of control) does the source give for Cc1ccc(OCc2nnc(SC3CCc4ccccc4C3=O)n2C)cc1 (stereo not drawn) here?
Answer: 105%

Question: With CN(CC(=O)Nc1ccccc1[N+](=O)[O-])Cc1ccc(Br)cc1 as the compound, how does the activation (% of control) read?
Answer: 97.7%

Question: With COc1ccccc1-c1cc(C(=O)NCCCn2ccnc2)no1 as the compound, how does the activation (% of control) read?
Answer: 112%

Question: Which activation (% of control) does the source give for COc1ccccc1-c1nc(SC)n[nH]1 here?
Answer: 103%

Question: Which activation (% of control) does the source give for O=C(CN1CCN(c2ccc(O)cc2)CC1)NC1CCCc2ccccc21 (stereo not drawn) here?
Answer: 101%

Question: With O=C(Nc1nc(-c2ccc(-c3ccccc3)cc2)cs1)c1cnccn1 as the compound, how does the activation (% of control) read?
Answer: 113%

Question: For COc1ccc2c(c1)CCc1c(C(=O)Nc3c(C)n(C)n(-c4ccccc4)c3=O)noc1-2, which activation (% of control) is on record?
Answer: 106%

Question: For Cc1ccc(NC(=O)c2cc(-c3ccc(C)o3)nc3ccccc23)nc1, which activation (% of control) is on record?
Answer: 91.3%

Question: For COc1ccc(N=C2SC(C(=O)Nc3ccc(F)cc3)CC(=O)N2C)cc1 (stereo not drawn), which activation (% of control) is on record?
Answer: 88.3%

Question: Which activation (% of control) does the source give for O=C(Nc1ccc(Oc2ccccc2)cc1)c1ccco1 here?
Answer: 132% (active)

Question: For N#CCC(=O)N/N=C/c1ccc(SCC(=O)Nc2ccccc2)o1, which activation (% of control) is on record?
Answer: 108%

Question: Which activation (% of control) does the source give for O=C(CSc1ccccc1)Nc1ccc(NC(=O)c2ccco2)cc1 here?
Answer: 109%

Question: Which activation (% of control) does the source give for COc1ccc(/C=C/C(=O)Nc2ccc(C34CC5CC(CC(O)(C5)C3)C4)cc2)cc1OC here?
Answer: 141% (active)

Question: With COc1ccc(N/N=C2/CCCCC2=O)cc1 as the compound, how does the activation (% of control) read?
Answer: 105%

Question: With CCn1c(/C=C/c2ccc([N+](=O)[O-])o2)nc2ccccc2c1=O as the compound, how does the activation (% of control) read?
Answer: 182% (active)

Question: Which activation (% of control) does the source give for Cn1c(=NC(=O)C2CC2)sc2cc(F)cc(F)c21 here?
Answer: 108%

Question: Which activation (% of control) does the source give for CCN(CC)c1ccc(C(=O)OCC(=O)c2ccco2)cc1 here?
Answer: 149% (active)

Question: With Fc1cc(F)c2nc(N3CCOCC3)sc2c1 as the compound, how does the activation (% of control) read?
Answer: 122%

Question: Which activation (% of control) does the source give for c1ccc2cc3c(NCCN4CCOCC4)ccnc3cc2c1 here?
Answer: 137% (active)

Question: For COc1cccc(OCC(=O)NNC(=O)c2cnccn2)c1, which activation (% of control) is on record?
Answer: 98.7%

Question: With Cc1nonc1C1CCCN1Cc1nc(-c2ccc(F)cc2F)oc1C (stereo not drawn) as the compound, how does the activation (% of control) read?
Answer: 96%

Question: Which activation (% of control) does the source give for COc1cccc(C(=O)Nc2cccnc2)c1OC here?
Answer: 96.6%

Question: Which activation (% of control) does the source give for COC(=O)c1c(C)[nH]c(C(=O)/C=C/c2ccc(Cl)cc2)c1C here?
Answer: 98.9%

Question: For COc1ccc2oc(-c3cccc(NC(=O)CSc4ccc(Cl)cc4)c3)nc2c1, which activation (% of control) is on record?
Answer: 163% (active)

Question: With CCOc1ccc(NC(=O)CN(C)CC(=O)NC(C)c2ccccc2)cc1OCC (stereo not drawn) as the compound, how does the activation (% of control) read?
Answer: 99.4%

Question: For NS(=O)(=O)c1ccc(CCNC(=O)CCCn2c(SCC(=O)N3CCCC3)nc3ccsc3c2=O)cc1, which activation (% of control) is on record?
Answer: 99.5%

Question: For CCNC(=O)c1ccc(OCC(=O)Nc2ccc(F)cc2)c(OC)c1, which activation (% of control) is on record?
Answer: 105%

Question: For O=C(NCCC1=CCCCC1)c1ccc(Cl)c([N+](=O)[O-])c1, which activation (% of control) is on record?
Answer: 110%

Question: With Cc1cccc(N=Nc2c(O)[nH]c3ccc(F)cc23)c1 as the compound, how does the activation (% of control) read?
Answer: 161% (active)

Question: For c1csc(-c2nc(-c3ccncc3)no2)c1, which activation (% of control) is on record?
Answer: 130% (active)

Question: For NS(=O)(=O)c1ccc(NC(=O)COC(=O)c2ccc(Cl)nc2)cc1, which activation (% of control) is on record?
Answer: 103%

Question: With CC(C)(C)NC(=O)NC(=O)COC(=O)Cc1c(F)cccc1Cl as the compound, how does the activation (% of control) read?
Answer: 113%

Question: With Cc1nc2ccccc2nc(C)c1=NOCc1ccc(Cl)cc1Cl as the compound, how does the activation (% of control) read?
Answer: 111%

Question: With Cc1nnc(SCC2=C(C(=O)O)N3C(=O)C(NC(=O)Cn4nc(C)c(Cl)c4C)C3SC2)s1 (stereo not drawn) as the compound, how does the activation (% of control) read?
Answer: 99.2%

Question: For CCSC1=NCCN1C(=O)c1ccc(S(=O)(=O)N(CC)CC)cc1, which activation (% of control) is on record?
Answer: 95.6%

Question: With O=C(/C=C/c1ccccc1)c1ccoc1 as the compound, how does the activation (% of control) read?
Answer: 98%

Question: With Cc1[nH][nH]c(=O)c1C(c1ccc2c(c1)OCO2)c1c(C)[nH][nH]c1=O as the compound, how does the activation (% of control) read?
Answer: 101%

— PubChem BioAssay AID932 (The Scripps Research Institute Molecular Screening Center, 2007)
